Test systems include HCT-15 colon; HT29 colon; SNB-75 CNS; SNB-19 CNS; U251 CNS; PC-3 prostate; SK-MEL-5 melanoma; UACC-62 melanoma; LOX IMVI melanoma; SK-MEL-28 melanoma; SK-MEL-2 melanoma; EKVX NSCLC; SN12C renal; UO-31 renal; TK-10 renal; ACHN renal; CAKI-1 renal; A498 renal; CCRF-CEM leukemia; MOLT-4 leukemia.
Holding throughout (assay): NCI-60 one-dose screen, 48 h (100 = growth as untreated, 0 = no growth, -100 = all killed)
Conditions in all cases: 10 µM unless noted

Structures are written as SMILES. Compounds without any hit were thinned out: in the full panel of roughly 83,000, 20% have a hit.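 Testing used 96-well plates and a 48-hour single-concentration exposure. Example: -40 means 40% of the starting cells died.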 Unmarked numbers belong to inactive results. Active and inactive are the calls of the source. Rule for the calls: active = growth percent below 10; inactive = the rest.

Take `COc1cccc(-c2nc(-c3ccc(NS(=O)(=O)c4ccccc4)cc3)[nH]c2-c2ccnc(Br)c2)c1`: the growth in the assay with HCT-15 colon was 3.93% (active); in the assay on HT29 colon it was 32.8%; with SNB-75 CNS it was 15%; with SNB-19 CNS it was 39.8%; in the assay on U251 CNS, 35.4%; with PC-3 prostate it was 15.1%. The growth was 41.7% in the assay with SK-MEL-5 melanoma; 14.8% in the assay on UACC-62 melanoma; 4.69% (active) in the assay on LOX IMVI melanoma; 25.6% in the assay with SK-MEL-28 melanoma; 10.5% in the assay with SK-MEL-2 melanoma; 32.1% in the assay with EKVX NSCLC. For the same compound, the growth is 28.4% in the assay with SN12C renal; 11.8% in the assay with UO-31 renal; 46.3% with TK-10 renal; 11.9% with ACHN renal; 18.3% with CAKI-1 renal; 28.4% with A498 renal. Besides, the growth in the assay on CCRF-CEM leukemia is 18.9%; with MOLT-4 leukemia, 4.8% (active).
With `COc1ccc(-c2[nH]ncc2-c2cc3c(c(OC)c2)OCC(=O)N3)cc1`, the growth in the assay on HCT-15 colon is 23.7%; in the assay on HT29 colon, 37.2%; in the assay with SNB-75 CNS, -20.2% (active); in the assay on SNB-19 CNS, 24.7%; in the assay on U251 CNS, 11.3%; in the assay with PC-3 prostate, 17.6%. Moreover, the growth is 11.9% in the assay on SK-MEL-5 melanoma; 25.3% in the assay on UACC-62 melanoma; 41.7% with LOX IMVI melanoma; 57.6% with SK-MEL-28 melanoma; 9.07% (active) in the assay with SK-MEL-2 melanoma; 38.7% with EKVX NSCLC. Besides, the growth is 35.8% with SN12C renal; 36.4% in the assay with UO-31 renal; 1.85% (active) with TK-10 renal; 36.7% in the assay with ACHN renal; 26% in the assay on CAKI-1 renal; -21% (active) with A498 renal. The results for the growth in the assay with CCRF-CEM leukemia and in the assay on MOLT-4 leukemia were 23.2% and 31.9%, respectively.
Turning to `O=C(CCCCCCSc1nc(-c2ccccc2)cc(-c2ccccc2)n1)NO`, the growth with HCT-15 colon is 32.6%; in the assay with HT29 colon, 8.32% (active); in the assay with SNB-75 CNS, 21.2%; in the assay with SNB-19 CNS it was 47.3%; in the assay with U251 CNS, 35%; in the assay on PC-3 prostate, 49.7%. Besides, the growth was 9.17% (active) in the assay on SK-MEL-5 melanoma; 12.8% in the assay with UACC-62 melanoma; 3.67% (active) in the assay on LOX IMVI melanoma; 39.9% in the assay with SK-MEL-28 melanoma; 74% in the assay on SK-MEL-2 melanoma; 57.1% in the assay with EKVX NSCLC. Also, the growth in the assay on SN12C renal is 70.1%; in the assay with UO-31 renal, 22.3%; with TK-10 renal, 27.2%; in the assay with ACHN renal it was 23%; with CAKI-1 renal, 13.7%; in the assay on A498 renal it was 50%. Further, the growth in the assay on CCRF-CEM leukemia is 2.47% (active); in the assay with MOLT-4 leukemia it was 5.23% (active).
As to `CCOC(=O)CCN(C(=O)Nc1ccccc1)C1CCCCC1`, the growth in the assay on HCT-15 colon is 119%; in the assay on HT29 colon it was 114%; in the assay on SNB-75 CNS, 83.5%; with SNB-19 CNS, 110%; with U251 CNS, 118%; with PC-3 prostate, 119%. For the same compound, the growth is 99.2% in the assay with SK-MEL-5 melanoma; 106% in the assay with UACC-62 melanoma; 118% in the assay on LOX IMVI melanoma; 131% in the assay on SK-MEL-28 melanoma; 119% in the assay on SK-MEL-2 melanoma; 101% in the assay on EKVX NSCLC. The growth in the assay with SN12C renal is 117%; in the assay with UO-31 renal, 118%; in the assay on TK-10 renal, 120%; in the assay with ACHN renal, 110%; in the assay with CAKI-1 renal, 110%; in the assay on A498 renal, 109%. Besides, the growth in the assay on CCRF-CEM leukemia was 107%; in the assay with MOLT-4 leukemia, 93.8%.
As for `Cc1ccc(-c2nc3c(c(-c4ccccc4)nn3-c3ccccc3)c(-c3ccc(O)cc3)c2C#N)cc1`, the growth with HCT-15 colon was 28.8%; in the assay with HT29 colon, 107%; with SNB-75 CNS, 40.5%; in the assay on SNB-19 CNS, 69.1%; in the assay on U251 CNS, 41.6%; in the assay with PC-3 prostate, 34.3%. In addition, the growth with SK-MEL-5 melanoma was 77.6%; with UACC-62 melanoma, 63.7%; in the assay with LOX IMVI melanoma, 12.2%; with SK-MEL-28 melanoma, 67.1%; in the assay on SK-MEL-2 melanoma it was 78.7%; with EKVX NSCLC, 74.5%. Further, the growth was 53.7% in the assay with SN12C renal; 39.4% with UO-31 renal; 38.3% with TK-10 renal; 67.6% with ACHN renal; 50.4% in the assay with CAKI-1 renal; 44.2% in the assay on A498 renal. The growth in the assay on CCRF-CEM leukemia is 39.1%; with MOLT-4 leukemia it was 40.5%.
Turning to `CCc1cccc2c1S/C(=C/c1ccc(Cl)cc1)C2=O`, the growth in the assay on HCT-15 colon is 92.5%; in the assay with HT29 colon, 105%; with SNB-75 CNS, 73.3%; with SNB-19 CNS, 95.1%; in the assay with U251 CNS it was 99.2%; in the assay with PC-3 prostate, 88.6%. The growth in the assay on SK-MEL-5 melanoma was 99.4%; with UACC-62 melanoma, 88.6%; with LOX IMVI melanoma, 93.8%; in the assay with SK-MEL-28 melanoma, 110%; in the assay with SK-MEL-2 melanoma it was 105%; with EKVX NSCLC, 95%. Moreover, the growth was 90.5% in the assay with SN12C renal; 70.7% with UO-31 renal; 170% with TK-10 renal; 91.3% with ACHN renal; 87.3% in the assay with CAKI-1 renal; 113% with A498 renal. For the same compound, the growth in the assay on CCRF-CEM leukemia was 98%; with MOLT-4 leukemia it was 88.8%.
With `CCn1cnc2c1c(=O)[nH]c(=O)n2CC1CCC(CNS(=O)(=O)c2ccc(OC3CCOCC3)c(F)c2)CC1` (stereo not given), the growth is 86.6% with HCT-15 colon; 37.8% with HT29 colon; 7.93% (active) with SNB-75 CNS; 59% with SNB-19 CNS; 67.9% in the assay with U251 CNS; 45.9% in the assay with PC-3 prostate. Moreover, the growth in the assay with SK-MEL-5 melanoma is 60.1%; in the assay with UACC-62 melanoma, 24.1%; in the assay with LOX IMVI melanoma, 38.4%; with SK-MEL-28 melanoma, 64.1%; in the assay with SK-MEL-2 melanoma, 74.8%; in the assay on EKVX NSCLC it was 68.1%. Besides, the growth with SN12C renal was 62.9%; in the assay on UO-31 renal, 55.2%; in the assay with TK-10 renal it was 33.7%; in the assay on ACHN renal it was 72.2%; in the assay with CAKI-1 renal, 46.2%; in the assay with A498 renal, 67.1%. The growth with CCRF-CEM leukemia was 52.6%; in the assay with MOLT-4 leukemia, 63%.
Take `Brc1ccc2[nH]cc(-c3nc(-c4c[nH]c5ccncc45)cs3)c2c1`: the growth in the assay on HCT-15 colon was -67.8% (active); in the assay on HT29 colon it was -63.2% (active); in the assay with SNB-75 CNS, 51.9%; in the assay with SNB-19 CNS, -79.5% (active); in the assay on U251 CNS, -83.9% (active); in the assay with PC-3 prostate, -66.8% (active). The growth in the assay with SK-MEL-5 melanoma is -44.1% (active); in the assay on UACC-62 melanoma, -79.4% (active); with LOX IMVI melanoma, -97.4% (active); in the assay on SK-MEL-28 melanoma, -95.6% (active); with SK-MEL-2 melanoma it was -46.8% (active); with EKVX NSCLC, -67.7% (active). The growth is -85.6% (active) in the assay on SN12C renal; -83.9% (active) in the assay with UO-31 renal; -53% (active) in the assay with TK-10 renal; -95.5% (active) with ACHN renal; -92.6% (active) in the assay on CAKI-1 renal; 55.9% with A498 renal. For the same compound, the results for the growth in the assay with CCRF-CEM leukemia and in the assay on MOLT-4 leukemia were -23.3% (active) and -58.4% (active), respectively.

These data come from PubChem BioAssay (NCI).
